# Laboratory results reported in the supplement of paper PMC8728848.
# This excerpt belongs to a sample that is enriched for the strongest signals.
# B1: SAG1 (Toxoplasma gondii), P13664 (protein)
# chain: MSVSLHHFIISSGFLTSMFPKAVRRAVTAGVFAAPTLMSFLRCGVMASDPPLVANQVVTCPDKKSTAAVILTPTENHFTLKCPKTALTEPPTLAYSPNRQICPAGTTSSCTSKAVTLSSLIPEAEDSWWTGDSASLDTAGIKLTVPIEKFPVTTQTFVVGCIKGDDAQSCMVTVTVQARASSVVNNVARCSYGADSTLGPVKLSAEGPTTMTLVCGKDGVKVPQDNNQYCSGTTLTGCNEKSFKDILPKLTENPWQGNASSDKGATLTIKKEAFPAESKSVIIGCTGGSPEKHHCTVKLEFAGAAGSAKSAAGTASHVSIFAMVIGLIGSIAACVA
# Legend:
# Test in all cases: glycan array binding signal (z-score within array); higher = stronger binding
# Conditions in all cases: glycan notation: IUPAC condensed, linker removed
# [1] = molecular target: Fuc(a1-2)Gal(b1-3)[Fuc(a1-4)]GlcNAc
# Outline: (§1)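 Glycan array data came from 3228 arrays in the Consortium for Functional Glycomics database, and only arrays with an available protein sequence were kept. Glycan names were put into IUPAC-condensed notation, and columns mapping to the same glycan were averaged. The binding signal is a within-array Z-score, averaged across arrays of one protein sequence run at different concentrations or buffers and across linkers. A negative Z-score can be read as non-binding.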
# [2] = molecular target: Fuc(a1-2)[Gal(a1-3)]Gal(b1-4)GlcNAc(b1-2)Man(a1-3)[Fuc(a1-2)[Gal(a1-3)]Gal(b1-4)GlcNAc(b1-2)Man(a1-6)]Man(b1-4)GlcNAc(b1-4)GlcNAc
# Outline: as §1
# [3] = molecular target: Fuc(a1-2)[GalNAc(a1-3)]Gal(b1-3)GlcNAc(b1-2)Man(a1-3)[Fuc(a1-2)[GalNAc(a1-3)]Gal(b1-3)GlcNAc(b1-2)Man(a1-6)]Man(b1-4)GlcNAc(b1-4)GlcNAc
# Outline: as §1
# [4] = molecular target: Fuc(a1-3)[Gal(b1-4)]GlcNAc(b1-2)Man(a1-3)[Fuc(a1-3)[Gal(b1-4)]GlcNAc(b1-2)Man(a1-6)]Man(b1-4)GlcNAc(b1-4)GlcNAc
# Outline: as §1
# [5] = molecular target: Fuc(a1-3)[Gal(b1-4)]GlcNAc(b1-3)Gal(b1-3)[Fuc(a1-4)]GlcNAc
# Outline: as §1
# [6] = molecular target: Gal(a1-3)Gal(b1-3)GlcNAc(b1-2)Man(a1-3)[Gal(a1-3)Gal(b1-3)GlcNAc(b1-2)Man(a1-6)]Man(b1-4)GlcNAc(b1-4)GlcNAc
# Outline: as §1
# [7] = molecular target: Gal(b1-3)[GlcNAc(b1-6)]GalNAc
# Outline: as §1
# [8] = molecular target: Gal(b1-4)GlcNAc(a1-6)Gal(b1-4)GlcNAc
# Outline: as §1
# [9] = molecular target: Gal3S(b1-3)[Fuc(a1-4)]GlcNAc
# Outline: as §1
# [10] = molecular target: Gal6S(b1-4)Glc
# Outline: as §1
# [11] = molecular target: GalNAc(a1-3)Gal
# Outline: as §1
# [12] = molecular target: GlcNAc(a1-4)Gal(b1-4)GlcNAc(b1-3)Gal(b1-4)GlcNAc(b1-3)Gal(b1-4)GlcNAc
# Outline: as §1
# [13] = molecular target: GlcNAc(a1-4)Gal(b1-4)GlcNAc(b1-3)Gal(b1-4)[Fuc(a1-3)]GlcNAc(b1-3)Gal(b1-4)[Fuc(a1-3)]GlcNAc
# Outline: as §1
# [14] = molecular target: Man(a1-3)[Man(a1-6)]Man(a1-6)[Man(a1-3)]Man
# Outline: as §1
# [15] = molecular target: Neu5Ac(a2-3)Gal(b1-3)GalNAc(b1-4)[Neu5Ac(a2-3)]Gal(b1-4)Glc
# Outline: as §1
# [16] = molecular target: Neu5Ac(a2-3)Gal(b1-3)GlcNAc
# Outline: as §1
# [17] = molecular target: Neu5Ac(a2-3)Gal(b1-4)GlcNAc(b1-3)Gal(b1-4)GlcNAc(b1-3)Gal(b1-4)GlcNAc
# Outline: as §1
# [18] = molecular target: Neu5Ac(a2-3)Gal(b1-4)GlcNAc(b1-3)Gal(b1-4)[Fuc(a1-3)]GlcNAc
# Outline: as §1
# [19] = molecular target: Neu5Ac(a2-3)Gal(b1-4)GlcNAc(b1-6)[Neu5Ac(a2-3)Gal(b1-3)]GalNAc
# Outline: as §1
# [20] = molecular target: Neu5Ac(a2-3)Gal(b1-4)[Fuc(a1-3)]GlcNAc(b1-3)GalNAc
# Outline: as §1
# [21] = molecular target: Neu5Ac(a2-3)Gal(b1-4)[Fuc(a1-3)]GlcNAc6S
# Outline: as §1
# [22] = molecular target: Neu5Ac(a2-6)Gal(b1-4)GlcNAc(b1-2)Man(a1-6)[GlcNAc(b1-2)Man(a1-3)]Man(b1-4)GlcNAc(b1-4)GlcNAc
# Outline: as §1
# [23] = molecular target: Neu5Ac(a2-6)GlcNAc(b1-4)GlcNAc(b1-4)GlcNAc
# Outline: as §1
# [24] = molecular target: Neu5Ac(a2-8)Neu5Ac(a2-8)Neu5Ac(a2-8)Neu5Ac(a2-3)[GalNAc(b1-4)]Gal(b1-4)Glc
# Outline: as §1
# [25] = molecular target: Neu5Gc(a2-3)Gal(b1-3)[Fuc(a1-4)]GlcNAc
# Outline: as §1
binder,measurement,setting,value
B1,glycan array binding signal (z-score),[1],0.139
same,glycan array binding signal (z-score),[2],0.615
same,glycan array binding signal (z-score),[3],-0.505
same,glycan array binding signal (z-score),[4],1.86
same,glycan array binding signal (z-score),[5],-0.232
same,glycan array binding signal (z-score),[6],1.47
same,glycan array binding signal (z-score),[7],-0.229
same,glycan array binding signal (z-score),[8],-0.386
same,glycan array binding signal (z-score),[9],7.52
same,glycan array binding signal (z-score),[10],-0.579
same,glycan array binding signal (z-score),[11],-0.761
same,glycan array binding signal (z-score),[12],0.265
same,glycan array binding signal (z-score),[13],2.24
same,glycan array binding signal (z-score),[14],-0.442
same,glycan array binding signal (z-score),[15],0.728
same,glycan array binding signal (z-score),[16],0
same,glycan array binding signal (z-score),[17],-0.703
same,glycan array binding signal (z-score),[18],1.71
same,glycan array binding signal (z-score),[19],1.61
same,glycan array binding signal (z-score),[20],3.63
same,glycan array binding signal (z-score),[21],-0.651
same,glycan array binding signal (z-score),[22],-0.2
same,glycan array binding signal (z-score),[23],-0.384
same,glycan array binding signal (z-score),[24],-0.241
same,glycan array binding signal (z-score),[25],0.031
